Shown are actives, neighbours in structure and some others; about 6.2% of the full set was active somewhere.
HT1080 IDH1KD tx: toxicity to HT-1080 IDH1 knockdown cells (counter line); AID 686971; Potency, µM (highest dose often 46.1 µM), for the others: at the highest dose activity, negative = toxicity, usual class: cytotoxic; HT-1080 IDH1 knockdown viability, ATP luminescence, 48 h; hit rate 2% among 360,000;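 also: 0% = DMSO wells and -100% = cell-free medium wells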
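IDH1KD HT-1080 cells, 750/well, RPMI + 5% FBS; compound pinned after 2 h settling; 48 h, 37 °C; CellTiter-Glo luminescence; % activity normalised to DMSO and no-cell wells; curves fitted, classed by r2 and efficacy.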
HT1080-NT tox: kills 2HG-producing HT-1080-NT fibrosarcoma cells; HT-1080-NT fibrosarcoma viability, CellTiter-Glo ATP luminescence, 48 h; Potency, µM (titrated, usually from 46.1 µM), for the others: at the top dose activity, negative = less viability, hits mostly cytotoxic; hit rate 1.6% among 360,000;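 also: NT is the 2HG producing partner of a matched IDH1 knockdown line; 0% = DMSO-treated cells and -100% = media-only wells without cells; nearly all actives have a fitted effect of over 55% in size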
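Viability by CellTiter-Glo luminescence after 48 h compound exposure at 37C of HT-1080-NT cells (750/well, RPMI, 5% FBS). % activity scaled between DMSO wells and medium-only wells, then curve-fitted and categorized by curve class.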
S2 tox: reduces viability in counter-screen for ATXN expression inhibitors; S2 cells (HEK-293 line with an ATXN2-luciferase reporter) viability, CellTiter-Fluor protease fluorescence, 24 h; Potency, µM (doses to about 56.7 µM), usual class: cytotoxic; AID 651635; hit rate 0.49% among 400,000; also: nearly all actives have a fitted effect of over 40% in size
ATXN2 expr inh: reduces ATXN2 reporter expression in HEK-293 cells; HEK-293 ATXN2-luciferase reporter, luminescence, 24 h; Potency, µM (highest dose often 57 µM), for inactives: at the top dose activity change, negative = inhibition, most hits filed as inhibitors; hit rate 0.72% among 360,000; also: % is scaled to controls: 0 for no effect and ±100 for the full control effect; nearly all actives have a fitted effect of over 55% in size
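qHTS (up to 57 uM final) was run with 24 h compound exposure of reporter cells at 37 °C. Each well was multiplexed: SteadyGlo luminescence measured ATXN2-luciferase expression after a fluorogenic Gly-Phe-AFC viability readout (25 uM final).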
KB-V1 cytotox: kills drug-selected multidrug resistant KB-V1 cells; KB-V1 MDR cells viability, CellTiter-Glo, 72 h; hit rate 3.4% among 400,000; Potency, µM (highest dose often 46.1 µM), actives largely listed as cytotoxic; also: % is scaled to controls: 0 for no effect and ±100 for the full control effect; nearly all actives have a fitted effect of over 60% in size
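Potencies derive from concentration-effect curves fitted to normalized luminescence (CellTiter-Glo) of KB-V1 cells treated for 72 h at 37 degrees C in phenol-red-free DMEM containing 10% FBS.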
KB-3-1 tox: KB-3-1 parental cell cytotoxicity. KB-3-1 viability, CellTiter-Glo ATP luminescence, 72 h. hit rate 1.4% among 400,000. Potency, µM (titrated, usually from 46.1 µM), hits mostly cytotoxic. AID 1347075; also: % is scaled to controls: 0 for no effect and ±100 for the full control effect; nearly all actives have a fitted effect of over 60% in size
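72 h, 37 °C compound treatment of KB-3-1 parental cells; CellTiter-Glo added, 10 min, luminescence read. Data corrected against DMSO-only plates and normalized before curve fitting.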
Active calls of the source: *; i = inactive; ? = inconclusive; . = not tested or not shown; [ ] = remark or other dose. Calls follow the shape of the dose curve; as a rule, active = well fitted curve in the direction sought with a large enough effect; inconclusive = small, poorly fitted or top-dose-only effect, or another doubt; inactive = no such curve, though single readings can be large; an effect the other way counts as inactive or inconclusive. Potency is read from the fitted curve at half-maximal effect.

SMILES	HT1080 IDH1KD tx	HT1080-NT tox	S2 tox	ATXN2 expr inh	KB-V1 cytotox	KB-3-1 tox
CCOC(=O)N1CCN(c2c(F)cc3[nH]c(=S)[nH]c3c2Br)CC1	?	15.8µM*	i	-15.9%	8.2µM*	?
Cc1cc(Oc2ccc3ccccc3c2)nc(SCC(=O)c2ccccc2)n1	-17.9%	2.7%	i	-33.5%	16.4µM*	18.4µM*
Cc1cc(C)c(S(=O)(=O)N2CCN(C(=O)c3c(C)nn(-c4ccccc4)c3Cl)CC2)c(C)c1	-0.8%	-5.1%	i	-11.8%	5.17µM*	?
COCc1c(C#N)c(NCc2cc(OC)c(OC)c(OC)c2)nc(C)c1[N+](=O)[O-]	-22.5%	-13.2%	i	-30.1%	5.17µM*	?
Cc1c(C(=O)N(C)Cc2cscn2)sc2ncnc(NC[C@H]3CCc4ccccc4O3)c12	.	.	i	.	.	.
COCCCNCCCOc1ccc(Cl)cc1C(C)(C)C	20.6µM*	?	?	?	25.9µM*	?
CC(=O)N1CCN(c2ccc(Oc3ccc([N+](=O)[O-])c(C(F)(F)F)c3)cc2)CC1	-29.0%	?	i	?	5.17µM*	?
Cc1cc(C(=O)C(=O)O)c(C)n1-c1ccc(Cl)cc1	-2.5%	6.8%	i	5.0%	?	i
NC(=O)c1c(NC(=O)c2ccncn2)sc2c1CCCC2	.	.	.	.	i	?
C/C(=N\Nc1nc2c(s1)CCCC2)c1ccc(Cl)cc1	23.1µM*	23.1µM*	i	4.8%	?	?
Cc1ccc(-c2nn3c(C)nnc3c3ccccc23)cc1S(=O)(=O)NCc1ccco1	-5.1%	-1.1%	?	28.5%	14.6µM*	i
Cc1cc(C(=O)N/N=C/c2ccco2)c2ccccc2n1	-23.8%	-14.9%	i	0.8%	i	i
CCN1CCC(n2cc(CNc3cc(Cl)c4ncc(C#N)c(Nc5ccc(F)c(Cl)c5)c4c3)nn2)CC1	.	.	.	-18.8%	.	.
CCOc1cc(-c2noc(N)c2C(=O)OC)cc(OCC)c1OCC	0.1%	-0.4%	?	-5.5%	11.6µM*	i
COc1ccc(C(=O)N2CC(=O)Nc3ccc(C)cc3C2c2ccccc2)c(OC)c1 (stereo not given)	.	.	i	4.7%	i	i
Cc1ccc(C)c(NC(=S)NC(NC(=O)OCc2ccccc2)C(Cl)(Cl)Cl)c1 (stereo not given)	-12.7%	-6.1%	i	-1.8%	14.6µM*	i
CC(C)(C)NC(=O)c1ccc2nc(CCc3ccccc3)oc2c1	.	.	i	16.6%	i	i
c1ccc(-c2nc(NCC3CC3)nc3ccsc23)cc1	3.7%	13.2%	i	6.8%	i	i
CCCS(=O)(=O)NCc1c(C)ncc2c1CCN(C(=O)/C=C/c1ccc(F)cc1F)C2	.	.	i	.	.	.
O=C(COC(=O)CC1c2ccccc2CCN1S(=O)(=O)c1ccccc1)Nc1ccccc1 (stereo not given)	-0.6%	-2.1%	i	4.3%	?	i
COc1cccc(-c2cc(C(=O)Nc3cccnc3)no2)c1	11.6µM*	?	?	-13.8%	?	?
CCOCCc1nn2c(=O)cc(COC(=O)c3ccccc3NC(=O)c3ccc(C)cc3)nc2s1	.	.	i	31.5%	i	i
CCOC(=O)N1CCN(S(=O)(=O)c2ccc(F)c(C(=O)Nc3cc(C)cc(C)c3)c2)CC1	-3.4%	14.8%	i	-8.9%	i	i
COc1cccc(-c2ccc(NC(=O)C3CCCN(Cc4cc(C)[nH]n4)C3)cc2)c1 (stereo not given)	?	-16.8%	i	4.8%	?	i
CC(C)CN(CC(C)C)S(=O)(=O)c1ccc(C(=O)Nc2sc3c(c2C(N)=O)CCN(C(C)C)C3)cc1	.	.	.	?	?	i
SMILES	HT1080 IDH1KD tx	HT1080-NT tox	S2 tox	ATXN2 expr inh	KB-V1 cytotox	KB-3-1 tox
O=C(NCc1ccccc1C(F)(F)F)c1cccc2c1C(=O)c1ccc(N3CCOCC3)cc1S2(=O)=O	-4.5%	0.0%	i	-34.2%	i	i
OC(c1ccccc1)C1CN(Cc2ccccc2)CCC1(O)c1ccccc1 (stereo not given)	-7.6%	-6.6%	i	-18.6%	23.1µM*	i
COc1cc(N2CCC(C(N)=O)CC2)ccc1Nc1nc(N)c(Cl)c(Nc2ccccc2S(=O)(=O)C(C)C)n1	.	.	.	-15.2%	.	.
CCCCOc1cccc(C(=O)N(Cc2ccc(Cl)cc2)C2CCS(=O)(=O)C2)c1 (stereo not given)	.	.	?	-25.8%	?	i
Cc1cccc(Oc2nc(-c3ccccn3)nc3ccccc23)c1	16.4µM*	?	?	-8.0%	?	i
Cc1oc2c(c1C(=O)O)C(=O)c1ccccc1C2=O	-12.9%	2.6%	i	-11.8%	i	?
COc1ccccc1N(C)S(=O)(=O)c1ccc(C(=O)OCC(=O)N2CCC2)cc1	16.4µM*	?	i	-18.3%	?	?
COc1ccc(CNC(=O)c2sc(=O)n(Cc3ccccc3C)c2C)cc1	-14.3%	-11.0%	i	?	?	i
COc1ccc(S(=O)(=O)Nc2cc(SCC(=O)O)c(O)c3ccccc23)cc1	-5.9%	?	?	.	?	?
CC(=O)CSc1ccc(-c2nc3ccccc3[nH]2)cn1	9.2µM*	?	i	-29.2%	9.2µM*	?
O=[N+]([O-])c1cc(C(F)(F)F)ccc1N1CCN(S(=O)(=O)c2ccc3ccccc3c2)CC1	-13.4%	-7.2%	i	-20.0%	5.17µM*	18.4µM*
CCOC(=O)/C(=C/c1ccc(N2CCC(c3ccccc3)=N2)cc1)C(C)=O	0.1%	6.7%	.	1.89µM*	i	i
CCOc1ccc(CCNC(=O)Cn2c(-c3cccs3)cc3cc(F)ccc32)cc1OCC	.	.	11.2µM*	22.4µM*	?	6.51µM*
CC(C)Oc1ccc(C(CCN)C2CCCCC2)cc1 (stereo not given)	14.6µM*	14.6µM*	.	?	16.4µM*	?
CCCCNC(=O)C[C@@H]1C[C@@]2(C(=O)OC)CC(C)(C)CC=C2N(Cc2ccc3c(c2)OCO3)C1=O	-14.9%	-19.1%	.	.	?	i
Cn1c(/C=C/c2ccc(Cl)cc2Cl)c([N+](=O)[O-])c(=O)n(C)c1=O	-18.3%	-19.2%	?	?	?	7.31µM*
C#C[C@]1(OC(C)=O)CC[C@H]2[C@@H]3CCC4=CC(=O)CC[C@@H]4[C@H]3CC[C@@]21C	.	.	i	.	.	.
COc1cccc(/C=N/NC(=O)c2[nH]c(C)c(C(=O)N/N=C/c3cccc(OC)c3O)c2C)c1O	-28.8%	-21.3%	i	14.1µM*	i	?
O=C1CN(C(=O)COc2ccc(Cl)cc2)C(c2ccc(F)cc2)c2cc(Cl)ccc2N1 (stereo not given)	.	.	?	?	i	i
COC(=O)c1c(-c2ccc(Cl)cc2)noc1N1CCN(c2cccc(C(F)(F)F)c2)CC1	.	.	i	-3.7%	i	i
